Assay results from PubChem BioAssay (NCI).
This is part of a sample that, as a whole, favours compounds with a hit. Of some 83,000 tested, about 20% had one in any assay.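 Cells were grown in 96-well plates and exposed to the test compound at a single concentration for 48 hours; results are reported as percent growth, with values below 10 considered active.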 Unmarked numbers belong to inactive results. Active and inactive are the calls of the source.

Tests used:
Experiment in all cases: NCI-60 one-dose screen, 48 h (100 = growth as untreated, 0 = no growth, -100 = all killed)
Settings in all cases: 10 µM unless noted
NCI-H226 lung = tested on: NCI-H226 lung
NCI-H322M lung = tested on: NCI-H322M lung
NCI-H460 lung = tested on: NCI-H460 lung
HOP-92 NSCLC = tested on: HOP-92 NSCLC
NCI-H522 lung = tested on: NCI-H522 lung
A549/ATCC NSCLC = tested on: A549/ATCC NSCLC
786-0 renal = tested on: 786-0 renal
COLO 205 colon = tested on: COLO 205 colon
DU-145 prostate = tested on: DU-145 prostate
HOP-62 NSCLC = tested on: HOP-62 NSCLC

Row | Structure (SMILES) | growth (NCI-H226 lung) | growth (NCI-H322M lung) | growth (NCI-H460 lung) | growth (HOP-92 NSCLC) | growth (NCI-H522 lung) | growth (A549/ATCC NSCLC) | growth (786-0 renal) | growth (COLO 205 colon) | growth (DU-145 prostate) | growth (HOP-62 NSCLC) [%]
1 | CN1C(=O)N(c2ccccc2)C2N=C(N/N=C/c3ccccc3)SC21 (stereo not drawn) | 58.7% | 42.5% | 9.53% (active) | 55.1% | -12.3% (active) | 33% | 33.9% | 3.78% (active) | 19.6% | –
2 | O=C1NC(=C(Cl)Cl)/C(=N/S(=O)(=O)N2CCCCC2CC2(C(F)(F)F)N=N2)N1 (stereo not drawn) | 89.7% | 97.9% | 84.6% | -51.6% (active) | -59.3% (active) | 111% | -24.7% (active) | -17.5% (active) | 74% | –
3 | NS(=O)(=O)c1cccc(Nc2nc(SCC(=O)c3ccc(Br)cc3)nc3ccccc23)c1 | 4.97% (active) | 97.6% | 38.5% | 38.2% | 40.8% | 60.3% | 14.2% | 75.8% | 69.4% | –
4 | COc1ccc(CNS(=O)(=O)/N=C2\NC(=O)NC2=C(Cl)Cl)cc1 | 46.1% | 37.1% | 19% | -2.17% (active) | 2.05% (active) | 25.7% | 28.8% | 55.4% | 27.9% | 46.9
5 | COc1ccc(-c2cc(C(=O)N=Nc3c(O)[nH]c4ccccc34)c3ccccc3n2)cc1OC | 86.2% | 89.7% | 99% | 89.5% | 90.2% | 95.7% | 104% | 98.3% | 104% | –
6 | Cc1cccc2sc(/N=C(\N)C(Cl)(Cl)Cl)nc12 | 100% | 103% | 100% | 101% | 95.7% | 92.2% | 93.9% | 110% | 92.2% | –
7 | CCOC(=O)c1c(Nc2ccccc2)nn2c(N)c(C#N)c(-c3ccc(Cl)cc3)nc12 | 42.1% | 77.4% | 12.1% | 43.2% | 72.3% | 46% | 38.7% | 69.4% | 62% | –
8 | Nc1ncc(-c2ccc3ncnc(N4CCc5cc(F)c(Cl)cc54)c3c2)cc1CO | 18.9% | -2.33% (active) | 6.98% (active) | -13.2% (active) | -18% (active) | 3.94% (active) | 4.92% (active) | -21.9% (active) | 11.3% | –
9 | O=C(N/N=C/c1ccc(Cl)s1)c1[nH]c2ccc(Br)cc2c1-c1ccccc1 | 55.9% | 49.4% | 3.42% (active) | 35.6% | -35.1% (active) | 21.2% | 7.94% (active) | -68.4% (active) | 22% | –
10 | CCN1C(=S)N(c2ccccc2)C2NC(=O)N(/N=C/C=C/c3ccccc3OC)C21 (stereo not drawn) | 98.9% | 94.9% | 89.2% | 72.3% | 89% | 87.9% | 96.1% | 122% | 101% | –
11 | COc1cc(/C=C/C(=O)c2ccccc2)ccc1Oc1nc(NCCO)nc(N2CCOCC2)n1 | 107% | 99.3% | 110% | 90.9% | 99.3% | 98.8% | 105% | 116% | 104% | –
12 | Cc1ccc(-c2nc(C(Cl)Cl)nc3cc(-c4ccccc4)nn23)cc1 | 76.4% | -36.8% (active) | -73.5% (active) | -3.62% (active) | 1.72% (active) | -56.3% (active) | 62.4% | -69.4% (active) | -26.3% (active) | –
13 | O=C(CN1C(=O)/C(=C/c2ccccc2)SC1=S)N1CCOCC1 | 105% | 91.9% | 105% | 102% | 68.2% | 97.4% | 92.3% | 116% | 103% | –
14 | CCOC(=O)c1c(Nc2ccccc2)nn2c(-c3ccco3)c(C#N)cnc12 | 76.9% | 96.8% | 93.1% | 68% | 82.6% | 95.2% | 67.2% | 98.6% | 87.9% | –
15 | CCCC(=O)NC(c1ccc(N(CC)CC)cc1)c1cc(C)c2cccnc2c1O (stereo not drawn) | 1.21% (active) | 27.8% | 1.53% (active) | 46.4% | 15.9% | 28.7% | 0.0799% (active) | 23.1% | 25.6% | –
16 | COc1cc2cc(Oc3ccc(NC(=O)c4cccc(C(F)(F)F)c4)cc3)c(C)nc2cc1OCCN1CCCCC1 | 103% | 69.2% | -69.4% (active) | 43.7% | 68.9% | 19.2% | 55.4% | -94.8% (active) | 59.4% | –
17 | Cc1sc2nc(NCc3ccccc3Cl)[nH]c(=O)c2c1C | 88.5% | 96.6% | 50.4% | 91.3% | 95.3% | 84% | 91% | 113% | 98% | –
18 | Cc1sc2c(c1C)c(=O)nc1c(-c3nc(-c4ccc(F)cc4)no3)n[nH]n12 | 93.1% | 103% | 107% | 91.2% | 100% | 106% | 99.4% | 119% | 109% | 91.8
19 | O=C(N/N=C/c1ccco1)c1[nH]c2ccc(Br)cc2c1-c1ccccc1 | 50.1% | 42.1% | 2.19% (active) | 48.7% | -39.7% (active) | 35.4% | 16.4% | -35.2% (active) | 13.4% | –
20 | CCCSc1nc(Nc2ccc(/C(C)=N\NC(N)=S)cc2)c(C#N)c(-c2ccc(OC)cc2)n1 | 27% | 80.8% | 42.8% | -20.9% (active) | 89% | 60.6% | 5.18% (active) | 113% | 52.2% | –
21 | CCN1CCN(/C(=N\c2sc(-c3ccccc3)nc2-c2ccccc2)c2ccccc2)CC1 | 56.2% | 91.8% | 72.1% | – | 71.6% | 80.2% | 51.2% | 84.5% | 93.7% | 95.4
22 | Cc1nc2cnc(N)c(C#Cc3cncc(C(=O)Nc4ccc(Cl)c(C(F)(F)F)c4)c3)c2nc1C | 26.7% | – | 53.8% | -23.9% (active) | 89.5% | 56.6% | 64.3% | 28.5% | 69.4% | 56.8
23 | COc1ccc(-c2nc3ccc(-c4nnc(SCC(=O)Nc5ccc(C(=O)/C=C/c6ccccc6)cc5)o4)cc3[nH]2)cc1OC | 98.2% | 102% | 106% | 98.4% | 98.4% | 102% | 99.3% | 115% | 107% | –
24 | CC(=O)Oc1ccccc1C(=O)Nc1ccc(C(=O)/C=C/c2ccncc2)cc1 | 92.5% | – | 45.8% | 66.1% | 71.8% | 56.5% | 33.9% | 66% | 35.6% | 91.4
25 | O=C(CSc1nnc(-c2ccc3nc(-c4ccc(Cl)cc4)[nH]c3c2)o1)Nc1ccc(C(=O)/C=C/c2ccc(Cl)cc2)cc1 | 86% | 95.4% | 102% | 94.2% | 88.4% | 95.5% | 92.6% | 118% | 111% | –
26 | Cn1cc(-c2cc(N)n3nc(-c4cn(C)c5ccc(Cl)cc45)cc3n2)c2cc(Cl)ccc21 | 111% | 85.7% | 71.4% | 95.3% | 100% | 87.9% | 99.4% | 119% | 71.4% | –
27 | CN(C)CCCOc1c2ccc(Cl)cc2nc2c1oc1ccc(Cl)cc12 | 1.15% (active) | 18.8% | -74.2% (active) | 3.27% (active) | 21% | -45.3% (active) | -93.2% (active) | -11.1% (active) | -75.7% (active) | –
28 | Nc1c(C(=O)c2ccc(Br)cc2)oc2nc(-c3cnccn3)cc(-c3cccs3)c12 | 98.6% | 103% | 97.2% | 90.8% | 98.8% | 103% | 102% | 118% | 107% | –
29 | CCOC(=O)c1c(Nc2ccccc2)nn2c(N)c(C#N)c(-c3ccccc3)nc12 | 83.3% | 94.8% | 93.2% | 81.8% | 89.7% | 97% | 79.5% | 87.4% | 81.1% | –
